The source made the active and inactive calls. Rule for the calls: active = hit-call score of the fitted dose curve at least 0.9, where 1 is the maximum; inactive = score below 0.9.
experiment: CCTE_Deisenroth_DEVTOX-GLR_Pluri_CellCount: Viability Assessment in CCTE's DevTox GLR-Pluri Assay Evaluation of Total Cell Counts, Deisenroth Lab (AID 2284430)
Description: CCTE_Deisenroth_DEVTOX-GLR_Pluri assay is a cell-based, multiplex-readout assay that uses RUES2-GLR, a human pluripotent cell line, with measurements taken at 48 hours after chemical dosing in a 384-well microplateCCTE_Deisenroth_DEVTOX-GLR_Pluri_CellCount is 1 of 4 assay components calculated from the CCTE_Deisenroth_DEVTOX-GLR_Pluri assay and it measures cell count. Using fluorescent nuclei staining, gain-of-signal activity can be used to understand changes in cell viability with fluorescent microscopy. It is designed to make measurements of nuclei counts as a surrogate for cell number, as detected with optical fluorescence microscopy by Perkin Elmer Harmony nuclei detection algorithm. To generalize the intended target to other relatable targets, this assay component is annotated to the cell cycle intended target family, where the subfamily is cytotoxicity.Data from the assay component CCTE_Deisenroth_DEVTOX-GLR_Pluri_CellCount was analyzed as 1 assay endpoint. The endpoint the percent change in the cell count relative to the 0.2% DMSO control in the CCTE_Deisenroth_DEVTOX-GLR_Pluri assay. Furthermore, this assay endpoint can be referred to as a primary readout, because this assay has produced multiple assay endpoints where this one serves as a measure of cytotoxicity.
All assay protocols are aligned to the DevTox GLR-Endo assay workflow. Cells are seeded into 384-well microplates for 24 hours prior to initiating differentiation in defined media for a total duration of 48 hours. A total of two chemical exposures are administered in 24-hour intervals during the 48-hour differentiation period. At the assay termination point, cells are fixed and stained with a fluorescent dye demarcating the nucleus. High-content imaging is used to acquire brightfield and fluorescent channel images across 5 fields per well. Cell identification and mean biomarker fluorescence intensities are calculated with image analysis software to determine the total cell counts for viability assessment and the biomarker expression frequency for each lineage-dependent assay. A typical experimental design tests a 10-point concentration series (1 nM - 200 uM) for 28 compounds in single technical replicate. Assay plate controls include non-differentiated pluripotent cells (baseline control), lineage-specific differentiated cells (differentiation control), and DMSO solvent exposed differentiated cells (solvent control). Experiments typically comprise a minimum of four experimental replicates (n=4).

Structure (SMILES) | outcome | AC50
O=C(c1ccc(F)cc1)C1CCN(CCn2c(=O)[nH]c3ccccc3c2=O)CC1 | inactive | –
Cc1nc(Nc2ncc(C(=O)Nc3c(C)cccc3Cl)s2)cc(N2CCN(CCO)CC2)n1 | – | 0.0132 µM (active)
O=c1[nH]c(=O)n([C@H]2C[C@H](O)[C@@H](CO)O2)cc1Br | – | 23.7 µM (active)
Cc1ccc(NC(=O)c2ccc(CN3CCN(C)CC3)cc2)cc1Nc1nccc(-c2cccnc2)n1 | – | 22.4 µM (active)
CN1CCN2c3ccccc3Cc3ccccc3C2C1 (centres undefined) | – | 0.877 µM (active)
CC1=C(/C=C/C(C)=C/C=C/C(C)=C\C(=O)O)C(C)(C)CCC1 | – | 19 µM (active)
O=C1Cc2cc(CCN3CCN(c4nsc5ccccc45)CC3)c(Cl)cc2N1 | – | 4.26 µM (active)
CNC(=O)c1cc(Oc2ccc(NC(=O)Nc3ccc(Cl)c(C(F)(F)F)c3)cc2)ccn1 | – | 184 µM (active)
Cc1nc2sccn2c(=O)c1CCN1CCC(=C(c2ccc(F)cc2)c2ccc(F)cc2)CC1 | – | 9.92 µM (active)
COc1cc2c(Nc3ccc(Br)cc3F)ncnc2cc1OCC1CCN(C)CC1 | inactive | –
COc1cc2ncnc(Nc3ccc(F)c(Cl)c3)c2cc1OCCCN1CCOCC1 | inactive | –
CCCCCN=C(N)N/N=C/c1c[nH]c2ccc(OC)cc12 | – | 7.83 µM (active)
Nc1cccc2c1CN(C1CCC(=O)NC1=O)C2=O (centres undefined) | inactive | –
CCN(CC)CCNC(=O)c1c(C)[nH]c(/C=C2\C(=O)Nc3ccc(F)cc32)c1C | – | 1.23 µM (active)
